Data on 21 compounds can be found in PubChem BioAssay (EPA / NIEHS).

SMILES strings stand for the structures. The source made the active and inactive calls. The calls were made as follows: active = hit-call score of the fitted dose curve at least 0.9, where 1 is the maximum; inactive = score below 0.9.

Read-out in test [1]: Macrophage colony-stimulating factor (MCSF), CSF1 (gene 1435)
Put plainly: BSK_hDFCGF_MCSF: BioMAP Diversity Plus: hDFCGF Assay for Macrophage colony-stimulating factor (MCSF) Biomarker Activity (AID 2283060). The following applies: primary human foreskin fibroblasts; actives raise or lower the signal. In a few lines: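 Human foreskin primary fibroblasts were treated with test chemical for 24 h, and M-CSF was then measured by ELISA. Data were fitted bidirectionally against DMSO as the negative control and activity baseline.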

A short description of test [2]: BSK_hDFCGF_SRB: Viability Assessment in the BioMAP Diversity Plus: hDFCGF Assay (AID 2283061).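 Also: cells exposed to compound for 24 h before the read.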 The following applies: primary human foreskin fibroblasts. Put shortly:
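Human foreskin primary fibroblasts were treated with compound and assessed 24 h after dosing. Total protein was measured by sulforhodamine B staining (0.1% SRB after 10% TCA fixation, 560 nm read) as a cytotoxicity marker, with bidirectional fitting against DMSO baseline.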

Read-out in test [3]: TIMP metallopeptidase inhibitor 1 (TIMP1), TIMP1 (gene 7076)
Put plainly: BSK_hDFCGF_TIMP1: BioMAP Diversity Plus: hDFCGF Assay for TIMP metallopeptidase inhibitor 1 (TIMP1) Biomarker Activity (AID 2283062). The following applies: primary human foreskin fibroblasts; actives raise or lower the signal. In a few lines: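 Primary human foreskin fibroblasts in the hDFCGF system were dosed with compound for 24 h, then TIMP-1 was measured by ELISA. Activity was fitted bidirectionally relative to DMSO control; parallel SRB staining assessed cytotoxicity.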

Read-out in test [4]: Monokine induced gamma interferon (MIG), CXCL9 (gene 4283)
As to the kind of experiment: BSK_hDFCGF_MIG: BioMAP Diversity Plus: hDFCGF Assay for Monokine induced gamma interferon (MIG) Biomarker Activity (AID 2283063). The following applies: primary human foreskin fibroblasts; actives raise or lower the signal. Put shortly:
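ELISA read-out of MIG from primary human dermal fibroblasts 24 h post-dosing. Gain or loss of signal fitted bidirectionally, DMSO as baseline.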

Read-out in test [5]: Matrix Metallopeptidase 1 (MMP1), MMP1 (gene 4312)
As to the kind of experiment: BSK_hDFCGF_MMP1: BioMAP Diversity Plus: hDFCGF Assay for Matrix Metallopeptidase 1 (MMP1) Biomarker Activity (AID 2283064). The following applies: primary human foreskin fibroblasts; actives raise or lower the signal. Put shortly:
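hDFCGF primary fibroblasts (human foreskin); chemical added; 24 h; MMP1 by ELISA; bidirectional fit vs DMSO.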

Read-out in test [6]: Vascular cell adhesion molecule 1 (VCAM1), VCAM1 (gene 7412)
Put plainly: BSK_hDFCGF_VCAM1: BioMAP Diversity Plus: hDFCGF Assay for Vascular cell adhesion molecule 1 (VCAM1) Biomarker Activity (AID 2283065).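 As to AC50: VCAM-1 protein level quantified by ELISA after 24 h chemical exposure.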 The following applies: primary human foreskin fibroblasts; actives raise or lower the signal. Put shortly:
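Primary human foreskin fibroblasts (hDFCGF system) were dosed with chemical and VCAM-1 was measured by ELISA 24 h later. Bidirectional curve fitting used DMSO as negative control and activity baseline.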

Read-out in test [7]: Plasminogen activator inhibitor-1 (PAI1), SERPINE1 (gene 5054)
Put plainly: BSK_hDFCGF_PAI1: BioMAP Diversity Plus: hDFCGF Assay for Plasminogen activator inhibitor-1 (PAI1) Biomarker Activity (AID 2283066). The following applies: primary human foreskin fibroblasts; actives raise or lower the signal. In a few lines: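 Human foreskin fibroblast primary cells, 24 h chemical exposure; PAI-1 measured by ELISA. Bidirectional fitting relative to DMSO; parallel cultures stained with SRB for total protein to flag overt cytotoxicity.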

Read-out in test [8]: Interferon-gamma inducible Protein 10 (IP10), CXCL10 (gene 3627)
Put plainly: BSK_KF3CT_IP10: BioMAP Diversity Plus: KF3CT Assay for Interferon-gamma inducible Protein 10 (IP10) Biomarker Activity (AID 2283068). The following applies: primary human keratinocytes with fibroblasts; actives raise or lower the signal. Put shortly:
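KF3CT co-culture (keratinocytes + foreskin fibroblasts), 24 h compound, IP-10 by ELISA; bidirectional fit vs DMSO baseline.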

The nature of test [9]: BSK_KF3CT_SRB: Viability Assessment in the BioMAP Diversity Plus: KF3CT Assay (AID 2283069).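 Also: fitted for both signal gain and loss against DMSO baseline.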 The following applies: primary human keratinocytes with fibroblasts. In a few lines: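 Keratinocytes co-cultured with foreskin fibroblasts (human primary); chemical added, 24 h; fix 10% TCA, stain 0.1% SRB, A560. Bidirectional fit vs DMSO.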

Turning to `CCCCC(CC)COP(=O)(Oc1ccccc1)Oc1ccccc1` (stereo not given), the AC50 – broadly, the concentration at which the activity in the assay is half-maximal – in test [1] is 6.1 µM (active); in test [2], 4.47 µM (active); in [3], 5.46 µM (active); in test [4] it was 11 µM (active); in test [5], 6.33 µM (active); in test [6], 1.69 µM (active). The AC50 was 6.48 µM (active) in test [7] and 20 µM (active) in test [9]. For the same compound, in [8], the outcome was inactive.
On to `CCOP(=S)(S)OCC`, for which the result in test [1], in [2], in test [3], in [4], in test [5] and in [6] was inactive. In addition, the result in test [7], in test [8] and in test [9] was inactive.
In the case of `CCOP(=S)(Oc1ccc([N+](=O)[O-])cc1)c1ccccc1` (stereo not given), the values for the AC50 in test [1], in test [6] and in [7] were 7.24 µM (active), 7.62 µM (active) and 3.35 µM (active), respectively. Further, the result in test [2], in test [3], in [4], in test [5], in test [8] and in test [9] was inactive.
Take `CCN(CC)c1ccccc1`: the outcome in test [1], in [2], in test [3], in test [4], in test [5] and in test [6] was inactive. In addition, the outcome in test [7], in [8] and in test [9] was inactive.
Take `COP(=O)(CCC(=O)NCO)OC`: the result in [1], in test [2], in [3], in test [4], in test [5] and in [6] was inactive. Also, the outcome in test [7], in test [8] and in test [9] was inactive.
As to `COP(N)(=S)OC`, the result in test [1], in test [2], in [3], in test [4], in test [5] and in test [6] was inactive. Besides, the result in test [7] and in test [8] was inactive.
`O=[N+]([O-])c1ccccc1`: the outcome in test [1], in [2], in test [3], in test [4], in [5] and in test [6] was inactive. Also, the outcome in [7], in test [8] and in [9] was inactive.
Take `c1ccc2c(c1)Nc1ccccc1S2`: the AC50 was 9.32 µM (active) in test [1], 20 µM (active) in test [6] and 29.4 µM (active) in test [7]. Further, the outcome in test [2], in [3], in [4], in test [5], in [8] and in [9] was inactive.
Consider `CCOP(=S)(NC(C)C)Oc1ccccc1C(=O)OC(C)C` (stereo not given), for which the outcome in test [1], in [2], in [3], in [4], in [5] and in [6] was inactive. Also, the outcome in [8] was inactive. For the same compound, the AC50 in test [7] was 0.257 µM (active).
For `Cc1ccc2c(c1N)C(=O)c1ccccc1C2=O`, the result in test [1], in test [2], in test [3], in test [4], in test [5] and in [6] was inactive. Moreover, the result in test [7], in test [8] and in test [9] was inactive.
Take `O=S(=O)(F)C(F)(F)C(F)(F)C(F)(F)C(F)(F)C(F)(F)C(F)(F)C(F)(F)C(F)(F)F`: the outcome in [1], in test [2], in test [3], in [4], in test [5] and in test [6] was inactive. Also, the outcome in [7], in test [8] and in test [9] was inactive.
For the compound `COCCOCCO`, the result in [1], in [2], in test [3], in [4], in test [5] and in test [6] was inactive. In addition, the result in [7], in test [8] and in [9] was inactive.
For the compound `N#Cc1cc([N+](=O)[O-])ccc1N`, the result in test [1], in test [2], in test [3], in test [4], in test [5] and in [6] was inactive. Further, the outcome in test [7], in test [8] and in [9] was inactive.
With `c1nc[nH]n1`, the result in test [1], in test [2], in test [3], in [4], in [5] and in test [6] was inactive. For the same compound, the result in [7] and in test [8] was inactive.
Turning to `O=c1ssc(Cl)c1Cl`, the AC50 in test [1] was 3.29 µM (active); in test [2], 2.71 µM (active); in [3], 2.65 µM (active); in [4] it was 5.86 µM (active); in [5], 4.13 µM (active); in test [6], 4 µM (active). For the same compound, the AC50 in test [7] was 4.05 µM (active); in [8], 7.06 µM (active); in [9], 2.83 µM (active).
Consider `c1ccc(OP(Oc2ccccc2)Oc2ccccc2)cc1`, for which the result in [1], in test [2], in test [3], in [4], in [5] and in test [6] was inactive. For the same compound, the result in test [7], in [8] and in test [9] was inactive.
Take `O=S1(=O)OCC2C(CO1)C1(Cl)C(Cl)=C(Cl)C2(Cl)C1(Cl)Cl` (stereo not given): the outcome in test [1], in test [2], in test [3], in test [4], in test [5] and in test [6] was inactive. Besides, the result in [7], in test [8] and in [9] was inactive.
For the compound `ClC(Cl)=C(c1ccc(Cl)cc1)c1ccccc1Cl`, the AC50 in test [1] is 2.86 µM (active); in test [2], 3.51 µM (active); in test [3], 3.94 µM (active); in test [4], 4.45 µM (active); in test [5], 3.83 µM (active); in test [6] it was 2.68 µM (active). Also, the AC50 in [7] was 4.24 µM (active); in [8], 3.5 µM (active).
Regarding `O=C(O)C1C(C(=O)O)C2(Cl)C(Cl)=C(Cl)C1(Cl)C2(Cl)Cl` (stereo not given), the result in test [1], in test [2], in test [3], in test [4], in test [5] and in test [6] was inactive. Moreover, the outcome in [7], in test [8] and in test [9] was inactive.
In the case of `O=C(O)C=CC(F)(C(F)(F)F)C(F)(F)F`, the outcome in [1], in [2], in [3], in [4], in [5] and in test [6] was inactive. The result in [7], in test [8] and in test [9] was inactive.
Regarding `CCCCC(CC)COC(=O)c1c(Br)c(Br)c(Br)c(Br)c1C(=O)OCC(CC)CCCC` (stereo not given), the outcome in [1], in test [2], in test [3], in test [4], in [5] and in test [6] was inactive. Further, the result in test [7], in test [8] and in test [9] was inactive.
